Values joined by “and” are separate entries in the source; they are usually repeats but may differ in a detail not shown here. Equal values may be shown once. Inconclusive results are not listed. The source holds several records for some structures; these can differ, active in one and inactive in another. Active and inactive are the calls of the source. Rule for the calls: active = hit-call score of the fitted dose curve at least 0.9, where 1 is the maximum; inconclusive = response in the unintended direction; inactive = score below 0.9.
Assay: CCTE_Shafer_MEA_dev_AB: CCTE's Alamar Blue Assay for Cytotoxicity in the Neural Network Formation Assay, Shafer Lab (AID 2284083);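 note: twelve days of exposure from plating with re-dosing on DIV 5 and 9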
Summary of the method: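 Primary rat cortical neurons on PEI-coated 48-well MEA plates, 1.5 x 10^5 cells/well in laminin drop; compound exposure from day 0 of plating for twelve days, renewed at medium changes on DIV 5 and 9. Viability read as resazurin reduction by fluorescence, relative to DMSO.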

Q: With `Clc1ccc(C(c2ccccc2Cl)C(Cl)(Cl)Cl)cc1` (stereo not given) as the molecule, how does the AC50 read?
A: The AC50 was 6.13 µM (active).

Q: For `CO/C=C(/C(=O)OC)c1ccccc1COc1cccc(C(F)(F)F)n1`, which AC50 is on record?
A: The AC50 was 856 nM (active) and 1.12 µM (active).

Q: For `CCC(C)(c1ccc(O)cc1)c1ccc(O)cc1`, which outcome is on record?
A: The outcome was “inactive”.

Q: With `CCOP(=S)(OCC)SCSC(C)(C)C` as the molecule, how does the AC50 read?
A: Its AC50 is 18.7 µM (active) and 82.5 µM (active).

Q: Which outcome does the source give for `c1cc2ccc3cccc4ccc(c1)c2c34` here?
A: Its outcome is “inactive”.

Q: With `O=S(=O)(O)C(F)(F)C(F)(F)C(F)(F)C(F)(F)C(F)(F)C(F)(F)F` as the molecule, how does the outcome read?
A: Its outcome is “inactive”.

Q: For `ClC1=C(Cl)[C@]2(Cl)[C@@H]3[C@@H](Cl)[C@H]4O[C@H]4[C@@H]3C1(Cl)C2(Cl)Cl`, which AC50 is on record?
A: Its AC50 is 23.9 µM (active).

Q: With `C=CC(N)=O` as the molecule, how does the outcome read?
A: Its outcome is “inactive”.

Q: Which AC50 does the source give for `Oc1ccc(C(c2ccc(O)cc2)(C(F)(F)F)C(F)(F)F)cc1` here?
A: The AC50 was 16 µM (active).

Q: What about the outcome of the same molecule?
A: The outcome was “inactive”.

Q: For `ClC1=C(Cl)[C@]2(Cl)[C@@H]3[C@@H]4C[C@@H]([C@H]5O[C@@H]45)[C@@H]3[C@@]1(Cl)C2(Cl)Cl`, which AC50 is on record?
A: The AC50 was 22.4 µM (active).

Q: Which AC50 does the source give for `NS(=O)(=O)C(F)(F)C(F)(F)C(F)(F)C(F)(F)C(F)(F)C(F)(F)C(F)(F)C(F)(F)F` here?
A: The AC50 was 24 µM (active).

Q: And the outcome?
A: The outcome was “inactive”.

Q: Which AC50 does the source give for `ClC(Cl)=C(c1ccc(Cl)cc1)c1ccc(Cl)cc1` here?
A: The AC50 was 6.02 µM (active).

Assay: CCTE_Shafer_MEA_acute_LDH: CCTE's Lactate Dehydrogenase Assay for Cytotoxicity in the Neural Acute Assay, Shafer Lab (AID 2284086);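 note: active means LDH release rises above DMSO vehicle level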
Summary of the method: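 Medium from rat cortical neuron MEA cultures sampled right after the 40 min compound-exposure recording; released LDH measured by absorbance at 490 nm. Analyzed as signal gain relative to DMSO.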

Q: Which outcome does the source give for `Nc1ccc(-c2ccc(N)cc2)cc1` here?
A: Its outcome is “inactive”.

Q: With `CO/C=C(/C(=O)OC)c1ccccc1COc1cccc(C(F)(F)F)n1` as the molecule, how does the outcome read?
A: Its outcome is “inactive”.

Q: For `O=C(N[C@H]1CN2CCC1CC2)c1cc2ccoc2cn1`, which outcome is on record?
A: The outcome was “inactive”.

Q: Which outcome does the source give for `CCC(C)(CC)c1cc(NC(=O)c2c(OC)cccc2OC)on1` here?
A: Its outcome is “inactive”.

Q: For `CCCCCCCCCC[N+](C)(C)CCCCCCCCCC`, which AC50 is on record?
A: Its AC50 is 31.3 µM (active).

Q: For `O=C(O)C(F)(F)C(F)(F)C(F)(F)C(F)(F)C(F)(F)F`, which outcome is on record?
A: The outcome was “inactive”.

Q: Which outcome does the source give for `CCC(C)(c1ccc(O)cc1)c1ccc(O)cc1` here?
A: The outcome was “inactive”.

Q: For `c1ccc(-c2ccccc2)cc1`, which outcome is on record?
A: Its outcome is “inactive”.

Q: Which outcome does the source give for `CCCCCCCCCc1ccc(O)cc1` here?
A: The outcome was “inactive”.

Q: For `CCC(C)c1cc([N+](=O)[O-])cc([N+](=O)[O-])c1O` (stereo not given), which outcome is on record?
A: The outcome was “inactive”.

Q: Which outcome does the source give for `CC#Cc1cc(C)nc(Nc2ccccc2)n1` here?
A: The outcome was “inactive”.

Q: For `ClC1=C(Cl)[C@]2(Cl)[C@@H]3[C@@H](Cl)[C@H]4O[C@H]4[C@@H]3C1(Cl)C2(Cl)Cl`, which outcome is on record?
A: The outcome was “inactive”.

Q: Which outcome does the source give for `Clc1ccc(C(Cl)(Cl)Cl)cc1` here?
A: The outcome was “inactive”.

Q: For `CCCN(CCC)N=O`, which outcome is on record?
A: Its outcome is “inactive”.

Q: Which outcome does the source give for `C=CC(N)=O` here?
A: The outcome was “inactive”.

Q: For `COc1ccc(O)c(C(C)(C)C)c1`, which outcome is on record?
A: Its outcome is “inactive”.

Q: For `CC(C)C(=O)OCC(C)(C)C(OC(=O)C(C)C)C(C)C` (stereo not given), which outcome is on record?
A: The outcome was “inactive”.

Q: With `CN(C)CCO` as the molecule, how does the outcome read?
A: Its outcome is “inactive”.

Q: With `ClC1=C(Cl)[C@]2(Cl)[C@@H]3[C@@H]4C[C@@H]([C@H]5O[C@@H]45)[C@@H]3[C@@]1(Cl)C2(Cl)Cl` as the molecule, how does the outcome read?
A: Its outcome is “inactive”.

Q: With `ClC(Cl)=C(c1ccc(Cl)cc1)c1ccc(Cl)cc1` as the molecule, how does the outcome read?
A: Its outcome is “inactive”.

Q: With `CCSC(=O)N(CC)C1CCCCC1` as the molecule, how does the outcome read?
A: The outcome was “inactive”.
